PubChem BioAssay (NCI)
About 83,000 compounds went through this panel and 20% of them were active in at least one assay; those are over-represented in the sample as a whole.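 Treatment: one concentration, 48 hours, 96-well format. Scoring: percent growth, with anything below 10 considered active.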 The source made the active and inactive calls.

How the values were obtained:
Assay in all cases: NCI-60 one-dose screen, 48 h (100 = growth as untreated, 0 = no growth, -100 = all killed)
Conditions in all cases: 10 µM unless noted
DU-145 prostate = test system: DU-145 prostate
MALME-3M melanoma = test system: MALME-3M melanoma
MDA-MB-231 breast = test system: MDA-MB-231 breast
RXF 393 renal = test system: RXF 393 renal
SF-268 CNS = test system: SF-268 CNS
SF-295 CNS = test system: SF-295 CNS
UACC-257 melanoma = test system: UACC-257 melanoma
M14 melanoma = test system: M14 melanoma
HCT-15 colon = test system: HCT-15 colon
HT29 colon = test system: HT29 colon
SNB-75 CNS = test system: SNB-75 CNS
SNB-19 CNS = test system: SNB-19 CNS
U251 CNS = test system: U251 CNS
PC-3 prostate = test system: PC-3 prostate
SK-MEL-5 melanoma = test system: SK-MEL-5 melanoma
UACC-62 melanoma = test system: UACC-62 melanoma
LOX IMVI melanoma = test system: LOX IMVI melanoma
SK-MEL-28 melanoma = test system: SK-MEL-28 melanoma
SF-539 CNS = test system: SF-539 CNS

Measured: growth

CC1(C)CC(=O)C(c2c(-c3ccccc3)[nH]c3[nH]c(=S)[nH]c(=O)c23)=C(O)C1
inactive: DU-145 prostate 124% | MALME-3M melanoma 112% | MDA-MB-231 breast 101% | RXF 393 renal 115% | SF-268 CNS 106% | SF-295 CNS 152% | UACC-257 melanoma 80.2% | M14 melanoma 107% | HCT-15 colon 112% | HT29 colon 106% | SNB-75 CNS 107% | SNB-19 CNS 93% | U251 CNS 105% | PC-3 prostate 83% | SK-MEL-5 melanoma 108% | UACC-62 melanoma 92.4% | LOX IMVI melanoma 111% | SK-MEL-28 melanoma 110%

CCOC(=O)C(CC)n1c(=O)c2cc(OC)c(OC)cc2c2cnc3[nH]ccc3c21 (stereo not given)
inactive: DU-145 prostate 78.5% | MALME-3M melanoma 98.9% | MDA-MB-231 breast 70.5% | RXF 393 renal 34.5% | SF-268 CNS 67.4% | SF-295 CNS 65% | SF-539 CNS 66.3% | UACC-257 melanoma 97.5% | HCT-15 colon 75% | HT29 colon 76.9% | SNB-75 CNS 45.3% | SNB-19 CNS 90.8% | PC-3 prostate 57.1% | SK-MEL-5 melanoma 80.9% | UACC-62 melanoma 63.2% | LOX IMVI melanoma 44.8% | SK-MEL-28 melanoma 90.7%

O=C1C=CC(=O)c2c1nc1n2CCCC1
inactive: DU-145 prostate 63.2% | MDA-MB-231 breast 89.9% | RXF 393 renal 96.5% | SF-268 CNS 83.5% | SF-295 CNS 95.8% | SF-539 CNS 74.9% | UACC-257 melanoma 84.8% | M14 melanoma 29.9% | HCT-15 colon 103% | HT29 colon 35.5% | SNB-75 CNS 131% | SNB-19 CNS 63.9% | PC-3 prostate 89.7% | SK-MEL-5 melanoma 22% | UACC-62 melanoma 71.4% | LOX IMVI melanoma 48.8% | SK-MEL-28 melanoma 68.3%
active: MALME-3M melanoma -71.2%

CC[C@H](Nc1nc(N)nc(C)c1C#N)c1nc2cccc(NCc3ccc(C(=O)NO)cc3)c2c(=O)n1-c1ccccc1
inactive: DU-145 prostate 17.2% | MALME-3M melanoma 21.5% | HCT-15 colon 38.7%
active: MDA-MB-231 breast 7.58% | RXF 393 renal -21.7% | SF-268 CNS 9.63% | SF-295 CNS -3.97% | SF-539 CNS -18.8% | UACC-257 melanoma 0.817% | M14 melanoma 0.234% | HT29 colon 3.55% | SNB-19 CNS 7.28% | PC-3 prostate 5.79% | SK-MEL-5 melanoma -13.2% | UACC-62 melanoma -28.6% | LOX IMVI melanoma -52.6% | SK-MEL-28 melanoma -0.295%
